Measured values as given in the supplement of paper PMC6555819.

The sequences below were run on VDR:RXRa (NR concentration 270 nM, RXRa partner concentration 90 nM) (assay: PBM binding z-score (relative to random genomic background probes); higher = stronger binding; sequences stand for … in GC…GCGATTGACAGCGTAGAATGAAGG).
Procedure: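 Protein-binding microarray (Agilent 4x180K custom design, double-stranded 60-nt probes: 5' GC cap, 34-nt variable region, 24-nt constant primer region; full probe sequence given). Purified or IVT nuclear receptor:RXRα heterodimers (3:1 NR:RXRα, mostly 270:90 nM) or homodimers were incubated for 1 h in PBS with 2% milk and no ligand, then detected with Alexa488 antibodies. Fluorescence from o1-orientation probes (~5 replicates averaged) was converted to z-scores against 500 random hg19 background probes. Variable regions are seed direct-repeat (DR0–DR5) sites, all their single-nucleotide variants and half-site ablations.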
With CCGAGGAGGTTATGGGGCATTCAGGCAACGGTGA the PBM binding z-score was 0.925. CGAACTAGGTCAGAACAGGACCGTGAAGGATGAT gave a PBM binding z-score of -0.102. CCTTACGGGTCACTGACAGGTTATGGCATTTGGA gave a PBM binding z-score of 3.75. Work on ATATGTAGTTTACATCCGGGTCATTCAGGCTATG yielded a PBM binding z-score of 3.49. GCTAGCAGGCCATTTGGGTCACTAAATGACGGGC showed a PBM binding z-score of 0.655. Sequence TCATATAGGTAAAGGGTGAAAGTCGGTGTGGTAA has a PBM binding z-score of 1.17. AGAAAGAGGTTATACGTAGATCAGGGAAGAAAGT showed a PBM binding z-score of 1.4. TATACAGGGTCAAAGTCCAGAGTACGAATGTCGA was tested, and the PBM binding z-score was 5.09. Sequence TCGAGTAGGTTAGTCGGGCCATTCAGCCAACATA has a PBM binding z-score of 0.761. In the case of CCTACTGGACCATTCAGAGGTCATTGATCATATG, the PBM binding z-score is reported as 3.95. For GGAACGAGGGCAAGTTGATAGCAGAGTTTGATGG, the PBM binding z-score was 0.688. ATTGAAAGGTCGACGAGGTGAGTATACACCGTTT was tested, and the PBM binding z-score was 5.31. For GGGACGAGGGCAAGTTGATAGCAGAGTTTGATGG, the PBM binding z-score was 1.29. CCTACTGGGCTAAAGGTCATTGATTCCAATGCTC showed a PBM binding z-score of 4.38. In the case of ACTAGGAGGCCAAGGGTCACTCAAGATTAGTCCG, the PBM binding z-score is reported as 2.98. GATACAGGGTCAAGACCAGAGTACGCGTATTGAT showed a PBM binding z-score of 4.33. With CTCGAAAGGTCGGTTGAGGTGATTATACGGATAA the PBM binding z-score was 3.1. Work on CATACTGGGCCAAAAAGGTCATTGATGCCGATAA yielded a PBM binding z-score of 5.08. Work on CGAACTAGGTGATCCAGGACAGTGAATACATTGA yielded a PBM binding z-score of 0.541. With CTCGTAAGGTCGTGCTCAGGTGAGTATACCAAAC the PBM binding z-score was 2.61. TCTCGGAGTACACGAAGGTCAGAGCTTTCCAGAG was tested, and the PBM binding z-score was 2.27. ATCGCAAGGTCGACGAGGTGAGTATACACCGTTT was tested, and the PBM binding z-score was 4.11. With ACTAGAAGGCCAAGTTTGGGTCACTCAAACAAAG the PBM binding z-score was 1.28. CCAGACGGGTGAGAAGGTAACTCAGCCTCGATTA was tested, and the PBM binding z-score was -0.516. For GCGACTGGGGAAAAGCAGGTTACCATAAGGTTGG, the PBM binding z-score was -0.273. In the case of GCTGTTAGGTCAGGTTGGTCAGCTAACGGGTACG, the PBM binding z-score is reported as 0.95. For TGAATCAGGTTATAAGATCAGGGAACGTTGCAAA, the PBM binding z-score was -0.0764. For TCTGCTAGGTTAGTTGGTCAGCTAACGAGCTGCC, the PBM binding z-score was -0.449. For TCTTGTAGCTCAAAGGTTAAGAAAGCCGAAGCCT, the PBM binding z-score was 0.581. With TCATATAGGTAAATGCTAGGTAAAAGTCCGATCT the PBM binding z-score was 0.968. For TCGCGGAGGACACGAAGGTCAGAGCTTTCCAGAG, the PBM binding z-score was 2.1. Sequence CGTCCAAGTTCAGAGAGGTCAGTGAATGCCGAGT has a PBM binding z-score of 6.86. With CAAACTAGGCCACGAAAGGTCAAAGTCGAATGAC the PBM binding z-score was 4.9. CCGAGTAGATTATGGGGCATTCAGGCAACGGTGA was tested, and the PBM binding z-score was -0.214. Work on CCTATTAGATGACCATAAGGGCAACCGAAGCTCG yielded a PBM binding z-score of 0.352. TCTGCTAGGTCAATGATGGTCAGCTAATCTGCTA showed a PBM binding z-score of 1.32. TCGAGTAGCTTACCAATGGGGCATTCAGCTTTCT gave a PBM binding z-score of -0.487. CCTACTGGGCCAAGGCCATTGATCAGTCAAAGCA showed a PBM binding z-score of -0.446. AGAACTAGGGCAATGAGTTGATAGCACGGGTGGC showed a PBM binding z-score of 3.17. CCGACCGGGGCAAAGGTTACCATACTCAGTACGA showed a PBM binding z-score of 2.06.
